The supplement of paper PMC10849652
The full data set covers some 7,900 targets. This sample favours those with a hit. About 0.6% of all pairs of compound and target were hits. A number with no mark means an inactive call.

What was measured:
Assay in all cases: log2 fold change, soluble protein after heating vs DMSO (PISA); higher = thermal stabilisation; K562 cells, 10 uM, 30 min; active = over 0.2 and 3.5 SD of the protein, either way, in both replicates (recomputed)
[1] = compound: CC[C@@H]1C(=O)N(C)c2cnc(Nc3ccc(C(=O)NC4CCN(C)CC4)cc3OC)nc2N1C1CCCC1
In short: (§1)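 Quantification of soluble protein used TMTpro 16plex LC-MS/MS, with channel sums equalised. Samples were the supernatant after 21,000xg for 90 min of pooled aliquots from K562 cells (2×10^6 cells/mL) treated with 10 μM compound for 30 min, heated for 3 min over 48°C-58°C, and extracted in PBS with 0.5% NP-40 at 4°C. Values, from duplicates, describe thermal stability against control samples on a log2 fold-change scale.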

volasertib = compound: CC[C@@H]1C(=O)N(C)c2cnc(Nc3ccc(C(=O)N[C@H]4CC[C@H](N5CCN(CC6CC6)CC5)CC4)cc3OC)nc2N1C(C)C [volasertib]
In short: as §1

[2] = compound: CC[C@H](C)N1C=C(C2=C(C=C(C=C21)C3=CN=C(C=C3)N4CCNCC4)C(=O)NCC5=C(C=C(NC5=O)C)C)C
In short: as §1

epoxomicin = compound: CC[C@H](C)[C@@H](C(=O)N[C@@H]([C@@H](C)O)C(=O)N[C@@H](CC(C)C)C(=O)[C@]1(CO1)C)NC(=O)[C@H]([C@@H](C)CC)N(C)C(=O)C [epoxomicin]
In short: as §1

[3] = compound: CCn1c(C(=O)N(C2CC2)C2CC2)cc2c3c(ncn3C)c(Nc3cc(C)n(C)n3)nc21
In short: as §1

[4] = compound: CCn1cc(-c2ccnc3[nH]c(-c4cccc(CN(C)C)c4)cc23)c(-c2ccc(NC(=O)N(C)C)cc2)n1
In short: as §1

[5] = compound: CN(C)CC(=O)Nc1ccc2[nH]c(=O)c3ccccc3c2c1
In short: as §1

rosiglitazone = compound: CN(CCOC1=CC=C(C=C1)C[C@H]2C(=O)NC(=O)S2)C3=CC=CC=N3 (racemic) [rosiglitazone]
In short: as §1

[6] = compound: CN1C2=C(C3=C1C(=O)N(N=C3)CC4=CC(=CC=C4)N)SC(=C2)S(=O)C
In short: as §1

[7] = compound: CN1CCC(CNc2ccc3ncc(-c4cccc(OC(F)(F)F)c4)n3n2)CC1
In short: as §1

saracatinib = compound: CN1CCN(CCOc2cc(OC3CCOCC3)c3c(Nc4c(Cl)ccc5c4OCO5)ncnc3c2)CC1 [saracatinib]
In short: as §1

sotrastaurin = compound: CN1CCN(c2nc(C3=C(c4c[nH]c5ccccc45)C(=O)NC3=O)c3ccccc3n2)CC1 [sotrastaurin]
In short: as §1

alvocidib = compound: CN1CC[C@H](c2c(O)cc(O)c3c(=O)cc(-c4ccccc4Cl)oc23)[C@H](O)C1 [alvocidib]
In short: as §1

Tubastatin A = compound: CN1CCc2c(c3ccccc3n2Cc2ccc(C(=O)NO)cc2)C1 [Tubastatin A]
In short: as §1

[8] = compound: CNC(=O)C1=CC=CC=C1NC2=NC(=NC=C2Cl)NC3=C(C=C(C=C3)N4CCOCC4)OC
In short: as §1

defactinib = compound: CNC(=O)c1ccc(Nc2ncc(C(F)(F)F)c(NCc3nccnc3N(C)S(C)(=O)=O)n2)cc1 [defactinib]
In short: as §1

rucaparib = compound: CNCc1ccc(-c2[nH]c3cc(F)cc4c3c2CCNC4=O)cc1 [rucaparib]
In short: as §1

[9] = compound: CNc1nc(-c2ccc3c(N)n[nH]c3c2)cc(N2C[C@@H](C(=O)NC3CCCCC3)CC[C@H]2C)n1
In short: as §1

encorafenib = compound: COC(=O)N[C@@H](C)CNc1nccc(-c2cn(C(C)C)nc2-c2cc(Cl)cc(NS(C)(=O)=O)c2F)n1 [encorafenib]
In short: as §1

[10] = compound: COC(=O)[C@H](CCSC)NC(=O)C1=C(C=C(C=C1)NC[C@H](CS)N)C2=CC=CC=C2
In short: as §1

Sequence of UniProt Q969V5 (Q969V5 whole entry, looked up): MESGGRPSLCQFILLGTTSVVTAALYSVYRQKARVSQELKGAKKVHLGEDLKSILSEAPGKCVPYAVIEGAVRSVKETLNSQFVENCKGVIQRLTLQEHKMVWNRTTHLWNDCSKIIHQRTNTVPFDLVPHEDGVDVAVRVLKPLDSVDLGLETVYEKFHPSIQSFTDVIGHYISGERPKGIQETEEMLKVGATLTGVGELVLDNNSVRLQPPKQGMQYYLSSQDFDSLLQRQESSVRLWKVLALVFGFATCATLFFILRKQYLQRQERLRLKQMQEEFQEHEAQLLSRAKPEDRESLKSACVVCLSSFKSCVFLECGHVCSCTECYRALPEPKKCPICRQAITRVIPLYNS
Sequence of UniProt Q9HCE1 (Q9HCE1 whole entry, looked up): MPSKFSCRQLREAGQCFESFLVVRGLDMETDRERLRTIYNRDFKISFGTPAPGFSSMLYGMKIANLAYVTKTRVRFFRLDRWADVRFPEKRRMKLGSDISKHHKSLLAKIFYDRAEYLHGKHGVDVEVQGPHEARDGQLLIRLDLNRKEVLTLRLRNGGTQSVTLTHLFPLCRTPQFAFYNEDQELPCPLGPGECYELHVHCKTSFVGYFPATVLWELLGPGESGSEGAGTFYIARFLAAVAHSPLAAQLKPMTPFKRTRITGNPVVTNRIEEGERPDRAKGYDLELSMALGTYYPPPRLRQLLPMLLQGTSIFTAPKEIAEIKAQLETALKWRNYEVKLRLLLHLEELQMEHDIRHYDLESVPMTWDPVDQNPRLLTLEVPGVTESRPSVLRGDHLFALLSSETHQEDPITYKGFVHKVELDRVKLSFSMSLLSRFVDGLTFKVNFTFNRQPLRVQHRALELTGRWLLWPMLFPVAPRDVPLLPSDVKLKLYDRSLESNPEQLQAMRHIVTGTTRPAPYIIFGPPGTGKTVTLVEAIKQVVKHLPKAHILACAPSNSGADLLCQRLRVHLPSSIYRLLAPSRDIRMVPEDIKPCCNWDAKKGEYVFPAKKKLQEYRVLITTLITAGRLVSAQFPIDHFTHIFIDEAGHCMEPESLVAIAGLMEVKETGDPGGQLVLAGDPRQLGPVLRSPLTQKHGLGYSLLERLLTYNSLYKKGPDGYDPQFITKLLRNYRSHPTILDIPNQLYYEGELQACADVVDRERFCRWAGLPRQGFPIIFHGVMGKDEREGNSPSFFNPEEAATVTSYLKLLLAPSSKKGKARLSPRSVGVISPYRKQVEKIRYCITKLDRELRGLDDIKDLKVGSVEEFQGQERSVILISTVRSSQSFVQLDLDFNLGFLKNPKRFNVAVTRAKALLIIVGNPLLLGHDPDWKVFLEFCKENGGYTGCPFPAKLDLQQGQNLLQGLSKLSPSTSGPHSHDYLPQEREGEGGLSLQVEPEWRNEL
Sequence of UniProt P03905 (P03905 whole entry, looked up): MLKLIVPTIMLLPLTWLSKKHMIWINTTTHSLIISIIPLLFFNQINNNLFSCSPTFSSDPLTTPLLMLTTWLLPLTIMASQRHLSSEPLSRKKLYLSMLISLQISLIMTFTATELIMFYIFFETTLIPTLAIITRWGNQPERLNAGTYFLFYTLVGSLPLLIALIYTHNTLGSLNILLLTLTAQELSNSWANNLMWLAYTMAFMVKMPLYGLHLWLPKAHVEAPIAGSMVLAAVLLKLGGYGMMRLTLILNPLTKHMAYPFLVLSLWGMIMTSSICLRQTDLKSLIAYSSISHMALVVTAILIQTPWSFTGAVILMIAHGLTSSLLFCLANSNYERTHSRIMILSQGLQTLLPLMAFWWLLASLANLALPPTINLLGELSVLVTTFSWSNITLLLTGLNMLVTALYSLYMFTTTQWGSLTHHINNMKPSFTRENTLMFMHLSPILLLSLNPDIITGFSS
Sequence of UniProt Q15014 (Q15014 whole entry, looked up): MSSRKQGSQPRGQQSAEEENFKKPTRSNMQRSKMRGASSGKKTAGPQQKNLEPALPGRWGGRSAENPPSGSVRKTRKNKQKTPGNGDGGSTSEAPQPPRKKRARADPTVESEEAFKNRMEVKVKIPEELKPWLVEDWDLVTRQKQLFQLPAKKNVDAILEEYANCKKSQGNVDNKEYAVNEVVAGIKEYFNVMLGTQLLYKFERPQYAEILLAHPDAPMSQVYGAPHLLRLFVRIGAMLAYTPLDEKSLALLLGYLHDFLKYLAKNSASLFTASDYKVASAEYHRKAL
Sequence of UniProt Q14978 (Q14978 whole entry, looked up): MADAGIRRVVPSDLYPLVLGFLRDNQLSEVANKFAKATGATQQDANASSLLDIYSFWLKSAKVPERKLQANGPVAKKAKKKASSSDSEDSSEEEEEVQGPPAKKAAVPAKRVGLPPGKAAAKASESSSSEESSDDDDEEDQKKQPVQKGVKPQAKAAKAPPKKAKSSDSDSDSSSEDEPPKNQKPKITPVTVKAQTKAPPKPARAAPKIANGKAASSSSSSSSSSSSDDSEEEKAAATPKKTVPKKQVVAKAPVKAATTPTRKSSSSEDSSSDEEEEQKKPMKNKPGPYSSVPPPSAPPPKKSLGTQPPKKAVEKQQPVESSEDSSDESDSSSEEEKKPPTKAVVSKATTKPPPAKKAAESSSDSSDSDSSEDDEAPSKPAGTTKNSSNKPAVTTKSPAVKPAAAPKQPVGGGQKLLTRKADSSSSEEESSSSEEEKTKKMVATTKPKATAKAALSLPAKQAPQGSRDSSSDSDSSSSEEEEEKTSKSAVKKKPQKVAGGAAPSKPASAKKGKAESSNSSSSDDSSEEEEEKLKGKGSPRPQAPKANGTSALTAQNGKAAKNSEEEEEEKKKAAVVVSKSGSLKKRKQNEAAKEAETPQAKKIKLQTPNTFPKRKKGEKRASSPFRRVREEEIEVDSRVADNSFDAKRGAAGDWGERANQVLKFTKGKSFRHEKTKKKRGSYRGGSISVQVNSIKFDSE
Sequence of UniProt Q9H1E3 (Q9H1E3 whole entry, looked up): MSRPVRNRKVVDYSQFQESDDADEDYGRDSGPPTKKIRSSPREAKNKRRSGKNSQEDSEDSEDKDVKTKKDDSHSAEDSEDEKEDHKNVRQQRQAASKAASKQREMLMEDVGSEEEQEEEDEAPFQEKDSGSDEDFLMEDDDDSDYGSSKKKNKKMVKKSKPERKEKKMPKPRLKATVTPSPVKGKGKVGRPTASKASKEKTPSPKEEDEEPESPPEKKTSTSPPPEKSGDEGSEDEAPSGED

Target	log2 fold change [1]	log2 fold change (volasertib)	log2 fold change [2]	log2 fold change (epoxomicin)	log2 fold change [3]	log2 fold change [4]	log2 fold change [5]	log2 fold change (rosiglitazone)	log2 fold change [6]	log2 fold change [7]	log2 fold change (saracatinib)	log2 fold change (sotrastaurin)	log2 fold change (alvocidib)	log2 fold change (Tubastatin A)	log2 fold change [8]	log2 fold change (defactinib)	log2 fold change (rucaparib)	log2 fold change [9]	log2 fold change (encorafenib)	log2 fold change [10]
NUCKS1 (UniProt Q9H1E3)	-0.061	-0.012	-0.028	0.016	0.033	0.014	-0.073	0.001	-0.043	-0.083	0.006	0.075	0.115	-0.006	-0.167	0.048	0.027	-0.071	-0.068	-0.006
NOLC1 isoform 2 (UniProt Q14978)	-0.155	-0.024	-0.051	-0.06	-0.015	0.047	-0.048	-0.018	0.026	-0.112	-0.007	-0.036	-0.206	0.153	-0.122	-0.346 (active)	-0.025	-0.089	-0.007	0
MOV10 (UniProt Q9HCE1)	0.199	0.195	-0.029	-0.156	0.029	0.158	-0.061	-0.044	0.185	0.331	0.007	0.024	0.232	0.025	0.107	0.167	0.271	0	0.05	0.053
MORF4L2 (UniProt Q15014)	0.074	0.023	0.014	0.085	0.014	0.075	-0.125	-0.051	0.12	0.076	-0.002	-0.01	0.022	0.136	-0.003	0.011	0.056	-0.1	0.04	0.066
MT-ND4 (UniProt P03905)	0	-0.102	-0.028	0	-0.071	0.391 (active)	-0.025	0.159	-0.065	0.029	0.048	-0.025	-0.022	0.061	0.053	-0.143	-0.077	-0.145	0.058	0.057
MRPS12 (UniProt O15235)	-0.043	-0.024	0.077	-0.001	-0.04	-0.072	-0.103	0.063	0.091	-0.014	-0.19	-0.068	-0.001	-0.02	-0.017	0.119	0.299	0.233	0.105	0.048
OXA1L (UniProt Q15070)	-0.067	-0.014	-0.015	-0.046	0.013	-0.012	-0.019	0.016	-0.027	-0.221 (active)	0.018	0.003	-0.01	-0.036	0.004	0.005	-0.029	-0.054	-0.027	0.031
MUL1 (UniProt Q969V5)	0.061	0	0.045	0.04	-0.004	0.014	-0.028	0.052	-0.004	-0.115	0.054	0.079	-0.013	0.047	0.056	0.059	0.072	-0.018	-0.074	0.079
